Assay results from ChEMBL document CHEMBL3988442, “University of Dundee, Small-Polar-MMV Screening Library” (2021).
In all, about 48,000 compounds went through this assay and about 13,000 (27%) showed an effect of 50% or more. The list shows a part of the results.

Each molecule was assayed on Wolbachia pipientis (assay: Anti-Wolbachia Cell-Based Screen). Details: 5 µM.
Format: functional
Design: scale not given: in the data most compounds retested in dose-response had high values

Compound | Percent Effect [%]
CCn1ccnc1CN1CCCN(C(=O)Cc2csc(C)n2)CC1 | 120.7
O=C(c1ccnc(-n2cnnc2)c1)N1CCCC2(CCNC2)C1 (stereo not given) | -10.09
CCS(=O)(=O)N[C@@H]1CN(Cc2cc(C)on2)C[C@@H]2CCCO[C@@H]21.O=C(O)C(F)(F)F | -1.229
CCn1cc(CN2CCCN(C(=O)Cc3cccs3)CC2)cn1 | -6.845
CC[C@@H]1N(CC2CC2)CCC[C@]12CCC(=O)N2.O=C(O)C(F)(F)F | -18.87
COc1cccc(C2SCC(=O)Nc3ccsc32)c1 (stereo not given) | -17.04
CC(C)N1CCN(C)C2(CCN(C(=O)c3ccnnc3)CC2)C1=O | -6.646
CN1CCO[C@@H]2CN(C(=O)c3ccc4ncccc4c3)CC[C@@H]2C1.O=C(O)C(F)(F)F.O=C(O)C(F)(F)F | -8.044
c1cc(CN2CC[C@@H]3CN(c4cncnc4)C[C@@H]3C2)ccn1 | 100.2
Cc1ccccc1CC(=O)N1C[C@@H](O)[C@H](N2CCN(C)CC2)C1 | 176.4
CCn1ccnc1CN1CCCN(C(=O)Cc2ccccc2C)CC1 | 129.6
O=S(=O)(c1cccc(Cl)c1)N1C[C@@H]2CCN[C@@H]2C1 | -5.104
Cc1csc(CN2C[C@@H]3CN(C)CCO[C@@H]3C2)n1 | 8.009
COC(=O)N1CC2(CCNCC2)c2cc(Cl)ccc21.Cl | 101.7
c1coc(CN2CC[C@@H]3O[C@@H](COCc4ccncc4)CC[C@@H]32)c1 | 67.65
COc1ccc(C(=O)C2CCCN(CCCn3cccn3)C2)c(OC)c1 (stereo not given) | -1.04
O=C1CSC(c2cccs2)c2cnn(C3CCCC3)c2N1 (stereo not given) | 10.18
Cc1oc(-c2ccco2)nc1CC(=O)N1CCN(CC(C)(C)O)CC1 | -7.111
CCN1CCC2(CC1)C(=O)Nc1ccc(C(=O)NC)cc12.O=C(O)C(F)(F)F | 117.8
O=C(O)C(F)(F)F.O=C(O)C(F)(F)F.O=C1NCC[C@]12CN(Cc1ccncc1)C[C@H]2c1ccccc1 | 4.919
Cc1cnc(N2CCC3(CC2)COCCN(C(C)C)C3)nc1.O=C(O)C(F)(F)F | 7.175
CNC(=O)[C@@H]1[C@H]2CNCCN2C[C@H]1c1ccccc1 | 84.83
O=C(Cc1cccc(F)c1)N1CCN2C[C@H](Oc3cncnc3)C[C@H]2C1.O=C(O)C(F)(F)F | 1.194
CCc1cc(N2CCNCC2)n2nc(C)c(C)c2n1 | -8.161
CC(=O)N1C[C@H]2CNC[C@@]2(C(=O)NCCNc2ccncc2C)C1 | -5.626
O=C(CC(F)(F)F)N1C[C@H]2CCN[C@H]2C1 | 92.17
CCn1ccnc1CN1CCCN(C(=O)Cc2ccc(C)s2)CC1 | 99.83
O=C(O)C(F)(F)F.c1cnc(NC[C@@H]2CCC[C@@H]3CN(Cc4cc[nH]n4)C[C@@H]32)nc1 | -8.539

Compound | Percent Effect [%]
CN1CCC2(CC1)C(=O)N(c1cccnc1)c1ccc(F)cc12.Cl | -1.333
CCCN1CCN(C(=O)c2ccc(Cl)cn2)[C@H]2CS(=O)(=O)C[C@H]21 | 7.172
COCCN1CCC2(CCCN(c3ncc(F)cn3)C2)C1 (stereo not given) | 7.957
c1ccc(CCN2CCOC3(CCc4ccccc43)C2)nc1 (stereo not given) | -3.634
Cc1ccc2c(n1)N(C)CCN(CCN1CCCC1)C2.O=C(O)C(F)(F)F.O=C(O)C(F)(F)F.O=C(O)C(F)(F)F | 31.59
Oc1cccc(CN2C[C@H]3CC[C@@H]2CN(Cc2ccncc2)C3)c1 | -4.265
NC(=O)CN1CCCCC1c1ccc(-n2ccnc2)nc1 (stereo not given) | 114.9
Cn1nc(-c2cccs2)cc1[C@H]1CN2CC[C@H]1C[C@@H]2CNS(C)(=O)=O | -2.456
CN1CCN(C[C@@H]2OC[C@H]3CN(Cc4ccncc4)CC[C@H]32)CC1 | 117.8
Cc1noc(C)c1CN1C[C@@H]2CC(F)(F)C[C@@H]2C1.O=C(O)C(F)(F)F | 103.5
COCCN1CCOCC2(C1)CN(C(=O)c1conc1C)CCO2.O=C(O)C(F)(F)F (stereo not given) | 91.15
Cc1cc(CN2C[C@@H]3COC[C@]3(c3nnc(C)o3)C2)no1 | 12.18
COc1cccc2c(=O)n(C3CCNCC3)cnc12 | 0.1861
O=C(O)C(F)(F)F.O=C1[C@H]2CN(Cc3ccc(F)cc3)C[C@H]2CN1c1cncnc1 | -0.4188
Cc1c(C2N3C[C@]4(C)CN2C[C@](C)(C3)C4=O)[nH]c(=O)[nH]c1=O (stereo not given in full) | 140.1
CC[C@H](C)[C@@H](CO)NC(C)Cc1ccc(C)cc1 (stereo not given in full) | 96.84
Fc1cccnc1N1CCOCC2(CCCNC2)C1 (stereo not given) | -2.668
CC(Cn1cccn1)NCC(=O)NC1CCOCC1 (stereo not given) | 1.6
O=C(NC[C@H]1C[C@@H]2CCN1C[C@@H]2CN1CCOCC1)Nc1ccsc1 | 0.8179
COc1ncc(CN2CCC3(CCCN(CC4CCC4)C3)C2)cn1 (stereo not given) | 83.26
Cc1noc(C)c1CN1C(=O)[C@H]2CC[C@@H]1CN(Cc1nccs1)C2 | -3.876
COc1cccc(C2SCC(=O)Nc3ccsc32)c1OC (stereo not given) | -5.826
c1ccc(NC[C@@H]2CCC[C@@H]3CN(Cc4csnn4)C[C@@H]32)nc1 | 5.24
O=C(Nc1cccnc1)[C@H]1CN(Cc2ccco2)C[C@H]2OCC[C@@H]12.O=C(O)C(F)(F)F.O=C(O)C(F)(F)F | -18.85
CC(Cn1cncn1)NCc1ccc2nonc2c1 (stereo not given) | -26.41
Cc1cc(NC2CC3(CCN(Cc4csc(C)n4)C3)C2)ncn1 (stereo not given) | 114
CC(Cc1ccccc1Br)NC(=O)CCS(C)(=O)=O (stereo not given) | 11.71
